This passage reports AC50 results from PMC6792352, “Limited Chemical Structural Diversity Found to Modulate Thyroid Hormone Receptor in the Tox21 Chemical Library” (Environmental Health Perspectives, 2019).

This test concerns thyroid hormone receptor (endogenous TRα and TRβ). More on the design: species or system GH3-TRE-Luc (rat pituitary); GH3-TRE-Luc luciferase reporter, antagonist mode against 1 nM T3, loss of signal, qHTS. The note with it: antagonist mode, 1 nM T3, no GH3 cytotoxicity hit, read-out: Average AC50 (uM) GH3-TRE-Antag.
Turning to `C[C@]12CC[C@H]3[C@@H](CCC4=C(Cl)C(=O)CC[C@@]43C)[C@@H]1CC[C@@H]2O` [Clostebol], the AC50 (in general, the concentration giving half of the maximal activity seen) came out at 29.2 µM.

Turning to `CC(=O)O[C@H]1CC[C@@]2(C)C(=CC[C@@H]3[C@@H]2CC[C@]2(C)C(=O)CC[C@@H]32)C1` [Dehydroepiandrosterone acetate], the AC50 came to 17.4 µM.

`Oc1ccc(Cl)c(Cl)c1Cl` [2,3,4-Trichlorophenol]: the AC50 stood at 87.3 µM.

On to `O=[N+]([O-])c1cccc2cccc([N+](=O)[O-])c12` [1,8-Dinitronaphthalene], for which the AC50 was 49.5 µM.

Consider `CCOP(=S)(OCC)Oc1cc(C)nc(C(C)C)n1` [Diazinon], for which the AC50 turned out to be 46.4 µM.

For `C[C@]12CCC(=O)C=C1CC[C@@H]1[C@@H]2CC[C@@]2(C)[C@H]1CC[C@]2(C)O` [17-Methyltestosterone], the AC50 was 46 µM.

Consider `CCN(CC)c1nc(C)cc(OP(=S)(OC)OC)n1` [Pirimiphos-methyl], for which the AC50 turned out to be 57.1 µM.

Regarding `CCN(CC)C(=O)[C@@H]1C=C2c3cccc4[nH]cc(c34)C[C@H]2N(C)C1` [Lysergide], the AC50 was above 50 µM.

On to `CCC(N)Cc1c[nH]c2ccccc12` (stereo not drawn) [Etryptamine acetate], for which the AC50 is 43.6 µM.

Take `NC(=S)Nc1ccccc1` [1-Phenyl-2-thiourea]: the AC50 worked out at 43.9 µM.

With `COP(=O)(OC)OC(=CCl)c1cc(Cl)c(Cl)cc1Cl` [Tetrachlorovinphos], the half-maximal activity concentration (AC50) came to 27.1 µM.

`CNC(=O)O/N=C(\SC)C(=O)N(C)C` [Oxamyl]: the AC50 was above 90 µM.

For `O=[N+]([O-])c1ccc(Oc2ccc(C(F)(F)F)cc2[N+](=O)[O-])cc1` [Fluorodifen], the AC50 was above 90 µM.

`C[C@]12CCC(=O)C=C1CC[C@@H]1[C@@H]2CC[C@]2(C)C(=O)CC[C@@H]12` [4-Androstene-3,17-dione]: the AC50 is above 50 µM.

On to `CCCSP(=O)(OCC)Oc1ccc(Br)cc1Cl` (stereo not drawn) [Profenofos], for which the AC50 is above 50 µM.

As for `C[C@]12CC[C@H]3[C@@H](CCC4=CC(=O)CC[C@@]43C)[C@@H]1CC[C@H]2O` [Epitestosterone], the AC50 is 38.7 µM.

Turning to `CN(C)c1ccc(C(c2ccccc2)c2ccc(N(C)C)cc2)cc1` [Leucomalachite green], the AC50 was 20.8 µM.

As to `COP(=S)(OC)SCN1C(=O)c2ccccc2C1=O` [Phosmet], the AC50 is above 50 µM.

Turning to `CCCCSP(=O)(SCCCC)SCCCC` [Tribufos], the AC50 was determined as 50.4 µM.

For `C[C@]12CCC(=O)C[C@@H]1CC[C@@H]1[C@@H]2CC[C@]2(C)[C@@H](O)CC[C@@H]12` [5alpha-Dihydrotestosterone], the AC50 was 27.8 µM.

Consider `CCOP(=S)(OCC)SC(CCl)N1C(=O)c2ccccc2C1=O` (stereo not drawn) [Dialifor], for which the AC50 was above 90 µM.

As for `Oc1ccc(Cl)c(Cl)c1` [3,4-Dichlorophenol], the AC50 was 59.5 µM.

On to `OC(c1ccccc1)(c1ccccc1)C1CCNCC1` [Azacyclonol], for which the AC50 turned out to be 10.4 µM.

As to `O=P(Oc1ccccc1)(Oc1ccccc1)Oc1ccccc1` [Triphenyl phosphate], the AC50 is above 90 µM.

With `C[C@]12CC[C@H]3[C@@H](CCC4=CC(=O)CC[C@@]43C)[C@@H]1CC[C@@H]2O` [Testosterone], the AC50 amounted to 59 µM.

`COC(=O)c1c(C(F)F)nc(C(F)(F)F)c(C2=NCCS2)c1CC(C)C` [Thiazopyr]: the AC50 is above 90 µM.

`COP(=S)(OC)Oc1cc(Cl)c(Br)cc1Cl` [Bromofos]: the half-maximal activity concentration (AC50) was determined as 65.8 µM.
